# Test results taken from the supplement of paper PMC6555819.
# Assays:
# Experiment in all cases: PBM binding z-score (relative to random genomic background probes); higher = stronger binding; sequences stand for … in GC…GCGATTGACAGCGTAGAATGAAGG
# [1] = tested on: FXR:RXRa (NR concentration 270 nM, RXRa partner concentration 90 nM)
# Method in brief: (§1)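 Ligand-free nuclear receptor dimers were applied to custom Agilent 4×180K protein-binding microarrays whose double-stranded probes carried direct-repeat seeds, single-nucleotide variants, half-site ablations and random human genomic background sequences in 34-nt variable regions. Incubation lasted 1 h. Binding z-scores were computed against the random background probes from regression-normalized fluorescence.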
# [2] = tested on: LXRa:RXRa (NR concentration 270 nM, RXRa partner concentration 90 nM)
# Method in brief: as §1
# [3] = tested on: LXRa homodimer (NR concentration 270 nM)
# Method in brief: as §1
# [4] = tested on: LXRb:RXRa (NR concentration 270 nM, RXRa partner concentration 90 nM)
# Method in brief: as §1
# [5] = tested on: LXRb homodimer (NR concentration 270 nM)
# Method in brief: as §1
# [6] = tested on: PPARa:RXRa (NR concentration 270 nM, RXRa partner concentration 90 nM)
# Method in brief: as §1
# [7] = tested on: PPARg:RXRa (NR concentration 180 nM, RXRa partner concentration 90 nM)
# Method in brief: as §1
# [8] = tested on: PPARg:RXRa 270nM:90nM, anti-RXR (NR concentration 270 nM, RXRa partner concentration 90 nM)
# Method in brief: as §1
# [9] = tested on: PPARg:RXRa 30nM:10nM, anti-RXR (NR concentration 30 nM, RXRa partner concentration 10 nM)
# Method in brief: as §1
# [10] = tested on: PPARg:RXRa 90nM:30nM, anti-RXR (NR concentration 90 nM, RXRa partner concentration 30 nM)
# Method in brief: as §1
# [11] = tested on: PPARg:RXRa DBDmut IVT, anti-RXR (DBD mutation: RXRa K156A/R161A, NR concentration 270 nM, RXRa partner concentration 90 nM)
# Method in brief: as §1
# [12] = tested on: PPARg:RXRa IVT, anti-PPARg (NR concentration 270 nM, RXRa partner concentration 90 nM)
# Method in brief: as §1
# [13] = tested on: PPARg DBDmut:RXRa IVT, anti-PPARg (DBD mutation: PPARg1 K132A/R137A, NR concentration 270 nM, RXRa partner concentration 90 nM)
# Method in brief: as §1
# [14] = tested on: PPARg DBDmut IVT, anti-PPARg (DBD mutation: PPARg1 K132A/R137A, NR concentration 270 nM)
# Method in brief: as §1
# [15] = tested on: PPARg homodimer (NR concentration 180 nM)
# Method in brief: as §1
# [16] = tested on: PXR:RXRa (NR concentration 270 nM, RXRa partner concentration 90 nM)
# Method in brief: as §1
# [17] = tested on: PXR homodimer (NR concentration 270 nM)
# Method in brief: as §1
# [18] = tested on: RARa:RXR (NR concentration 270 nM, RXRa partner concentration 90 nM)
# Method in brief: as §1
# [19] = tested on: RARa homodimer (NR concentration 270 nM)
# Method in brief: as §1
# [20] = tested on: RARb:RXRa (NR concentration 270 nM, RXRa partner concentration 90 nM)
# Method in brief: as §1
Sequence,PBM binding z-score [1],PBM binding z-score [2],PBM binding z-score [3],PBM binding z-score [4],PBM binding z-score [5],PBM binding z-score [6],PBM binding z-score [7],PBM binding z-score [8],PBM binding z-score [9],PBM binding z-score [10],PBM binding z-score [11],PBM binding z-score [12],PBM binding z-score [13],PBM binding z-score [14],PBM binding z-score [15],PBM binding z-score [16],PBM binding z-score [17],PBM binding z-score [18],PBM binding z-score [19],PBM binding z-score [20]
CCTACTAGGCCATTCAGAGGTCATTGATCATATG,3.52,4.52,7.03,4.15,1.58,4.04,3.11,3.87,1.41,3.08,5.98,5.01,1.66,0.481,2.94,4.79,3.44,4.84,1.44,3.45
CGTCCAAGGCCAAAGGTCAGTGAAGAGATGACGG,4.06,3.48,0.794,3.05,-0.142,5.2,7.29,6.97,5.65,7.26,0.453,3.33,-0.0649,-1.23,3.96,4.26,0.612,5.8,1.79,4.58
CCTAGCAGGCCAATTTGGGTCACTCAAGGCTTGA,1.3,1.3,-0.0886,1.16,-1.16,2.37,0.558,0.917,-0.434,0.671,2.7,2.91,-1.03,-1.39,0.323,1.12,-0.236,1.52,-0.55,1.29
GGAACGAGGGCAAAATTGATAGCATCTGTCGACG,0.343,0.168,-0.325,0.129,-0.58,1.03,1.22,1.52,0.191,0.732,3.25,2.12,0.369,-0.0358,0.19,0.226,-0.165,0.355,-0.196,1.57
GCATATAGGTAATATAAGGTGAAAGTCCGATTGT,1.9,3.31,0.295,1.14,-0.277,1.81,1.55,1.24,0.669,1.16,3.84,3.32,1.58,0.946,0.929,0.702,0.375,1.78,0.541,0.618
CGAACGAGGGCATGGGTTGATAGCAAATGCCGAT,0.548,0.397,-0.228,0.329,-0.69,2.01,3.1,3.6,1.43,3.25,2.5,2.69,-0.338,0.301,0.704,0.517,0.232,0.938,-0.224,2.05
CCGACTGGGGCAGAAGGTTACCATAAGCCAGCCC,-0.0856,1.46,-0.41,0.494,-1.21,1.43,1.92,3.09,0.815,2.15,1.61,1.92,-0.993,-1.69,0.826,0.166,0.188,0.736,-0.0153,1.25
